From PubChem BioAssay (NCI)
About 79,000 compounds went through this panel and 15% of them were active in at least one assay; those are over-represented in the sample as a whole. A number with no mark means an inactive call. Calls of active or inactive are those of the source. Rule as the data show it: active = growth inhibition above about 70%; inactive = the rest.

Tests used:
[1] = NCI Yeast Anticancer Drug Screen. Data for the rad50 strain (AID 155);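 also: 0% = growth of vehicle-only cultures of the same strain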; conditions: S. cerevisiae rad50 strain growth inhibition, active compounds read high
Summary of the method: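 Compounds were tested on a yeast strain with an engineered DNA damage repair alteration; the reported value is growth inhibition normalised to vehicle treatment.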

[2] = NCI Yeast Anticancer Drug Screen. Data for the mec2-1 strain (AID 157); conditions: S. cerevisiae mec2-1 strain, active compounds read high
Summary of the method: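 Using mec2-1 yeast: add compound, measure growth, express inhibition versus vehicle-treated cultures.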

[3] = NCI Yeast Anticancer Drug Screen. Data for the sgs1 mgt1 strain (AID 161);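 also: 0% = growth of cultures given vehicle only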; conditions: S. cerevisiae sgs1 mgt1 strain, active compounds read high
Summary of the method: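 Percent growth inhibition was derived by comparing compound-exposed mutant yeast with vehicle-exposed cultures. The strain carries alterations in DNA damage repair.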

[4] = NCI Yeast Anticancer Drug Screen. Data for the cln2 rad14 strain (AID 165);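 also: 0% = growth equal to vehicle treated cultures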; conditions: S. cerevisiae cln2 rad14 strain, active compounds read high
Summary of the method: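 Yeast strain cln2 rad14, bearing defects in cell cycle control and DNA repair, serves as the test system; values reflect growth inhibition compared with vehicle.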

[5] = NCI Yeast Anticancer Drug Screen. Data for the bub3 strain (AID 167); conditions: S. cerevisiae bub3 mutant strain, active compounds read high
Summary of the method: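 Growth of a checkpoint-deficient yeast mutant is measured after compound exposure. Values represent inhibition relative to vehicle.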

[6] = NCI Yeast Anticancer Drug Screen. Data for the mlh1 rad18 strain (AID 175); conditions: S. cerevisiae mlh1 rad18 strain growth inhibition, active compounds read high
Summary of the method: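 Steps: expose repair-defective yeast to compound; measure growth; express inhibition against vehicle-treated controls.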

[7] = at 5.0 µM (retest, dose inferred, filed as 0.5)
[8] = at 50.0 µM (retest, dose inferred, filed as 5.0)

Structure (SMILES) | growth inhibition [1, 7] | growth inhibition [1, 8] | growth inhibition ([1]; at 50.0 µM) | growth inhibition [2, 7] | growth inhibition [2, 8] | growth inhibition ([2]; at 50.0 µM) | growth inhibition [3, 7] | growth inhibition [3, 8] | growth inhibition ([3]; at 50.0 µM) | growth inhibition [4, 7] | growth inhibition [4, 8] | growth inhibition ([4]; at 50.0 µM) | growth inhibition [5, 7] | growth inhibition [5, 8] | growth inhibition ([5]; at 50.0 µM) | growth inhibition [6, 7] | growth inhibition [6, 8] | growth inhibition ([6]; at 50.0 µM)
N/C(=N\OC1(c2ccccc2)OC(=O)C(=O)/C1=C(/O)c1ccccc1)c1ccccc1 (stereo not given) | 10% | 97% (active) | 98% (active) | 8% | 89% (active) | 98.5% (active) | 13% | 87% (active) | 96.6% (active) | 0% | 75% (active) | 78% (active) | 7% | 94% (active) | 98.2% (active) | 4% | 92% (active) | 98.3% (active)
O=C(Oc1c(Cl)cc(Cl)c(Cl)c1Cl)Oc1c(Cl)cc(Cl)c(Cl)c1Cl | 4% | 1% | -1.15% | 5% | 4% | 15.2% | 6% | -11% | 0.3% | 6% | -11% | 6.85% | 4% | 0% | 70% (active) | 1% | -1% | 0.15%
NC(=O)N/N=C(/Cc1nc2ccccc2nc1C/C(=N/NC(N)=O)c1cccc2ccccc12)c1cccc2ccccc12 | -1% | 9% | 0.65% | -13% | -7% | 34.4% | -1% | 17% | 16.8% | -5% | 2% | 82.2% (active) | -8% | -10% | 0.15% | -6% | 6% | 8.4%
Cc1ccc2ccc3ccc(C)nc3c2n1 | 94% (active) | 93% (active) | 95.1% (active) | 92% (active) | 94% (active) | 96.3% (active) | 93% (active) | 96% (active) | 96.5% (active) | 91% (active) | 89% (active) | 94.3% (active) | 96% (active) | 94% (active) | 97% (active) | 94% (active) | 94% (active) | 95.8% (active)
COC(=O)C(C#N)C(c1ccccc1)c1c[nH]c2ccccc12 (stereo not given) | -3% | 75% (active) | 77.2% (active) | -4% | 59% | 16.3% | -5% | 63% | 55.7% | -52% | 82% (active) | 24.1% | -7% | 71% (active) | -4.8% | -14% | 89% (active) | 71% (active)
S=c1n(-c2ccc(Cl)cc2)c2nc3ccccc3nc(/c2=N\Nc2cc(Cl)ccc2Cl)n1-c1ccc(Br)cc1 | 2% | 16% | 50.3% | -9% | -12% | 84.5% (active) | 0% | 9% | 78% (active) | -6% | -24% | 76% (active) | -6% | 15% | 85.1% (active) | 1% | 4% | 68%
COc1c2c(cc3ccc(=O)oc13)C(Cl)C(Cl)O2 (stereo not given) | 7% | 97% (active) | 77.7% (active) | 4% | 98% (active) | 84.8% (active) | 10% | 98% (active) | 92.8% (active) | -16% | 97% (active) | 18.9% | 9% | 98% (active) | 91.2% (active) | 14% | 97% (active) | 97.7% (active)
C/C(=N\NC(=S)N1CCC(C)CC1)c1ncccn1 | -4% | 98% (active) | 99.2% (active) | -5% | 99% (active) | 99.2% (active) | 0% | 98% (active) | 99.3% (active) | -7% | 98% (active) | 98.8% (active) | -1% | 98% (active) | 99.3% (active) | -4% | 99% (active) | 98.9% (active)
COc1ccc(C2=C(Cl)C(=O)N(c3ccccc3C)C(=O)C2(Cl)Cl)cc1 | 66% | 95% (active) | 94.3% (active) | 17% | 97% (active) | 97.8% (active) | 83% (active) | 97% (active) | 97.9% (active) | 24% | 94% (active) | 85.4% (active) | 44% | 95% (active) | 94.1% (active) | 70% (active) | 93% (active) | 97.7% (active)
Cc1ccc(S(=O)(=O)N/N=C2\CC(C)OC3=C2CCCCCC3)cc1 (stereo not given) | 13% | 95% (active) | 75.5% (active) | 0% | 94% (active) | 79.3% (active) | 1% | 93% (active) | 61.1% | -3% | 92% (active) | 77.5% (active) | 1% | 95% (active) | 75.6% (active) | 31% | 95% (active) | 67.8%
C(=N\NC1=NCCN1)/c1cccc2cc3ccncc3nc12 | 8% | 66% | 86.5% (active) | 7% | 60% | 91% (active) | -4% | 63% | 83.8% (active) | -6% | 53% | 88% (active) | -12% | 27% | 87.7% (active) | -9% | 53% | 82.5% (active)
O=C(CC(O)(C(F)(F)Cl)C(F)(F)Cl)CC(O)(C(F)(F)Cl)C(F)(F)Cl | 94% (active) | 100% (active) | 99.1% (active) | 97% (active) | 100% (active) | 99.5% (active) | 93% (active) | 99% (active) | 99.5% (active) | 95% (active) | 99% (active) | 99.3% (active) | 91% (active) | 100% (active) | 99.6% (active) | 97% (active) | 100% (active) | 99.2% (active)
[N-]=[N+]=Nc1c(-c2ccccc2)c(=O)n(-c2ccccc2)c2ccccc12 | -19% | 93% (active) | 88% (active) | -20% | 94% (active) | 92.8% (active) | -10% | 95% (active) | 90% (active) | 12% | 95% (active) | 90% (active) | -2% | 94% (active) | 90% (active) | -13% | 96% (active) | 86.4% (active)
OCCCC(Sc1ccccc1)c1ccccc1 (stereo not given) | -1% | 25% | 46.4% | -18% | 13% | 78.5% (active) | -15% | 23% | 67.2% | -1% | -1% | 40.2% | -4% | 3% | -0.25% | 28% | 23% | 52.2%
C[n+]1c(-c2ccc(/C=N/Nc3ccnc(N/N=C/c4ccc(-c5cn6ccccc6[n+]5C)cc4)n3)cc2)cn2ccccc21 | 99% (active) | 99% (active) | 99.3% (active) | 100% (active) | 99% (active) | 99.5% (active) | 99% (active) | 99% (active) | 99.2% (active) | 98% (active) | 99% (active) | 99.3% (active) | 99% (active) | 99% (active) | 99.4% (active) | 99% (active) | 99% (active) | 99.2% (active)
Clc1c2ccccc2cc2cccnc12 | 17% | 90% (active) | 50.2% | 7% | 26% | 54.6% | 6% | 81% (active) | 48.8% | 3% | 40% | 36% | 3% | 71% (active) | 76% (active) | 17% | 86% (active) | 67.2%
Cc1cccc2c1NC(c1c(C)[nH]c3ccccc13)C2 (stereo not given) | 1% | 10% | 28.8% | -1% | 5% | 25.3% | -4% | 8% | 27.2% | 0% | -2% | 30.4% | -3% | 17% | 30.1% | -3% | -22% | 67.2%
Cc1nn(C(=O)c2ccccc2O)c2c1C(c1ccc(O)cc1O)SC(N)=N2 (stereo not given) | -31% | 28% | 46% | -1% | 47% | 22.6% | -3% | 24% | 42.5% | 16% | 27% | 41% | 15% | 81% (active) | 71.7% (active) | -4% | 54% | 48.2%
CC(C)c1ncc(-c2ccccc2)cc1-c1ccccc1 | -2% | 93% (active) | 95.7% (active) | -3% | 96% (active) | 97.5% (active) | -1% | 94% (active) | 97.7% (active) | 2% | 86% (active) | 78.8% (active) | 6% | 95% (active) | 98.5% (active) | -7% | 95% (active) | 96% (active)
Nc1nc(-c2cccnc2)nc(N)c1N=O | 7% | 82% (active) | 61.4% | 15% | 79% (active) | 79.2% (active) | 15% | 88% (active) | 70.6% (active) | 1% | 90% (active) | 66.5% | 36% | 92% (active) | 91.1% (active) | 25% | 94% (active) | 79.1% (active)
